# Source: PubChem BioAssay
# MITF TRPM1 HTS – activators of MITF-driven TRPM1 promoter reporter, primary screen, cell-based, SK-MEL-5, luciferase, single point. SK-MEL-5 TRPM1-promoter luciferase, 24 h; % of positive control, neutral wells = 0. activation, % at 12.5 µM. actives 0.75% (n = 300,000). AID 588334, 2011;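 active = mean activation of at least 80% with every replicate also reaching 80%; inconclusive = mean reaches 80% but some replicate falls short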;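 note: 0% = neutral control wells and 100% = parthenolide positive control wells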
# Rtt109 HAT inh – inhibitors of C. albicans Rtt109/Vps75 HAT, primary screen, biochemical, ThioGlo CoA-SH fluorescence, plate reader. purified Rtt109/Vps75, 4 h. AID 540336, 2011. inhibition, % at 34.9 µM. Histone acetyltransferase RTT109 (Candida albicans (strain SC5314 / ATCC MYA-2876)), …. actives 0.16% (n = 330,000);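 active = inhibition of at least 50% in every replicate; inconclusive = best replicate reaches 50% inhibition but some replicates fall short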
# Target sequence (Q5AAJ8 whole entry, looked up): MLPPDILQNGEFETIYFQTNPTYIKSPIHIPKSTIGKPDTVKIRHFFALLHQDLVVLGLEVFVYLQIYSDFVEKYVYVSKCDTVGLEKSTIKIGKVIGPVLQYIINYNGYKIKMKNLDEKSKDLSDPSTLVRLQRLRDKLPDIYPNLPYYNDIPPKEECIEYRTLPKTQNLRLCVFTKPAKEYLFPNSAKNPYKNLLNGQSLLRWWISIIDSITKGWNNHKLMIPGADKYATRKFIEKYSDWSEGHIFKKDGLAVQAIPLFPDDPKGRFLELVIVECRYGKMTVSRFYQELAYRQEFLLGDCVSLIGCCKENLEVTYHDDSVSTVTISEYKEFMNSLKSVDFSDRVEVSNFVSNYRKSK
# Statin myotox sup – suppressors of statin myotoxicity in C2C12 myotubes, primary screen, cell-based, single point, plate reader; C2C12 myotubes + simvastatin, ATP luminescence, 48 h; scaled: DMSO 0, geranylgeraniol control 100; rescue of ATP level, % at 7.49 µM; actives 0.78% (n = 330,000); AID 602340, 2012;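 active = mean ATP rescue above about 67%, or every replicate alone reaching that limit, limit read from the data, passing the limit was not always enough; inconclusive = no clear call, values can overlap the other calls; inactive = mean under the limit and some replicate under it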;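 note: myotubes were challenged with 10 µM simvastatin during compound exposure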
# Wnt act – Wnt/beta-catenin pathway activators, primary screen, cell-based, plate reader, single point. Wnt/beta-catenin reporter cell assay, activator. activation, % at 9.35 µM. actives 1.2% (n = 300,000); in the data active = activation above about 30%, passing the limit was not always enough; inconclusive = no clear call, values can overlap the other calls;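 note: 0% = neutral control wells and 100% = positive control wells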
# esBAF inh – Bmi1 luciferase reporter increase in mESCs, primary screen, esBAF inhibitor project, mouse ES cells, Bmi1 luciferase knock-in, single point | reporter increase, % at 12.5 µM | AID 602393, 2012 | actives 2% (n = 350,000) | 24 h; 100% = twice the neutral-well signal; in the data active = activation above about 40%; inconclusive = no clear call, values can overlap the other calls;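 note: 0% = median of the plate's neutral control wells and 100% = double that signal; a rise in the Bmi1 reporter signal indicates esBAF inhibition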
# * = called active by the depositor; u = inconclusive; x = no result given; ! = a repeat was not active. Shown are actives, neighbours in structure and some others; about 3.1% of the full set was active somewhere.
SMILES,MITF TRPM1 HTS,Rtt109 HAT inh,Statin myotox sup,Wnt act,esBAF inh
Cc1ccc(-c2nc3ccc(Cl)cn3c2Cc2cccc(Cl)c2)cc1,x,x,-3,46*,50*
CC(C)CC#Cc1cnc2c(c1)C(=O)N([C@@H](C)CO)C[C@H](C)[C@H](CN(C)C(=O)c1ccc(F)cc1)O2,x,x,25,x,-3
O=C(C[C@@H]1CC[C@@H](NC(=O)Nc2ccc(C(F)(F)F)cc2)[C@H](CO)O1)NCc1cc(F)cc(F)c1,x,x,6,x,-2
N/C(=N\N=C\c1ccc(O)c(O)c1)c1nonc1N,61,-6,-5,-1,65*
CCn1cc(Br)c(C(=O)Nc2ccc(Cl)cc2Cl)n1,x,-26,4,x,26
Cc1ccc(S(=O)(=O)Nc2ccc3c(c2)CC(=O)N([C@H](C)CO)C[C@H](C)[C@@H](CN(C)Cc2ccc(Cl)c(Cl)c2)O3)cc1,x,x,145*,x,11
CN1CCc2cccc3c2[C@H]1Cc1ccc(O)c(O)c1-3,0,100*!,-15,-1,-12
NS(=O)(=O)c1ccc(NC(=S)Nc2ccc(S(=O)(=O)N3CCCC3)cc2)cc1,-5,0,x,0,x
COC(=O)c1c(NC(=O)c2cccs2)sc2c1CCC(C)C2 (stereo not given),31,1,-25,-2,50*
CC(=O)N1[C@@H]2c3ccc(-c4cccc(F)c4)c(=O)n3C[C@@H]2[C@@H](CO)[C@@H]1C(=O)NCCCN(C)C,x,x,-33,x,-2
O=C1c2ccccc2C(=O)N1CCC(c1ccc(F)cc1)c1ccco1 (stereo not given),0,1,77*,x,2
C[C@@H]1CN([C@@H](C)CO)S(=O)(=O)c2ccc(-c3cncnc3)cc2O[C@@H]1CN(C)C(=O)C1CCC1,x,x,-1,x,-2
C[C@@H]1CN([C@@H](C)CO)C(=O)c2cccc(NS(=O)(=O)c3ccc(F)cc3)c2O[C@@H]1CN(C)S(=O)(=O)c1ccccc1,x,x,41,x,1
CCC(N=c1cc(-c2ccc(OC)c(OC)c2)oc2ccc(C)cc12)C(=O)O (stereo not given),4,0,x,10,x
COC(=O)c1ccc(Nc2nc(N3CCOCC3)nc(N3CCOCC3)n2)cc1,93*,-11,-13,1,-6
NC(=O)c1ccc(OCc2ccccc2)nc1,88*,-3,-1,2,60*
CC(=O)N(C)c1ccc(NCc2cc(=O)oc3cc(C)c(O)cc23)cc1,-21,4,1,1,80*
COc1ccc(-c2csc(C(NC(C)=O)c3cccc(F)c3)n2)cc1 (stereo not given),x,x,76*,-1,-9
CCN(CC)S(=O)(=O)c1ccc(-c2nnco2)cc1,-7,0,12,0,-1
CS(=O)(=O)Nc1ccc2c(c1)[C@H]1C[C@H](CC(=O)NCc3ccccc3)O[C@@H](CO)[C@H]1O2,x,x,3,x,4
COc1ccc(NC(=O)Nc2cccc3c2O[C@@H](CN(C)S(C)(=O)=O)[C@H](C)CN([C@@H](C)CO)C3=O)cc1,x,x,x,x,-3
Cc1cc(NC(=O)CSc2nc(C3CC3)nc3sc(C)c(C)c23)no1,-28,3,32,-6,7
Cc1cccc(C=CC(=O)c2ccccc2)c1,49,1,9,7,71*
COc1cccc(-c2noc(CCC(=O)Nc3cccnc3)n2)c1,34,0,10,x,52*
CCn1c(COc2ccccc2OC)nc2ccccc21,39,-2,-1,2,u
SMILES,MITF TRPM1 HTS,Rtt109 HAT inh,Statin myotox sup,Wnt act,esBAF inh
O=S(=O)(N[C@@H]1CC[C@@H](CCn2cc(-c3cccnc3)nn2)O[C@H]1CO)c1ccc(Cl)cc1,x,x,-6,x,-6
CC1CCN(C(=O)CN(Cc2ccc(Cl)cc2)S(C)(=O)=O)CC1,7,-2,4,-2,-4
O=C(N/N=C/c1cccc(Cl)c1Cl)Nc1ccccc1,40,-2,-2,-2,50*
CCNC(=O)C[C@@H]1CC[C@@H]2[C@@H](COc3ccc(NC(=O)c4cccs4)cc3C(=O)N2C)O1,x,x,-2,x,-6
CCOC(=O)C1(CCOC)CCN(Cc2nc(-c3cccs3)oc2C)CC1,-12,-7,86*,-2,12
COCCCN1C(=O)c2ccc(C(=O)Nc3cccc(OC)c3)cc2C1=O,10,-8,5,x,35
Nc1[nH]n(-c2ccccc2)c(=O)c1N=Nc1ccc2c(c1)OCCO2,61,13,-3,34*,-7
C[C@H](CO)N1C[C@H](C)[C@@H](CN(C)Cc2ccncc2)OCCCC[C@H](C)Oc2ccc(N(C)C)cc2C1=O,x,x,-11,x,2
